PubChem BioAssay (NCATS)
Inconclusive results are not listed. Activity calls are given as the source filed them. Calls follow the shape of the dose curve; as a rule, active = well fitted inhibition curve with a large enough effect; inconclusive = small, poorly fitted or top-dose-only effect; inactive = flat fitted curve, though single readings scatter.

tested on: CP203; assay: qHTS profiling for inhibitors of Plasmodium falciparum proliferation (AID 504749); also: nearly all actives have a fitted effect of over 60% in size; conditions: P. falciparum in erythrocytes, SYBR Green DNA, 72 h; series mostly up to 28.7 µM
Excerpt: NIH National Institute of Allergy and Infectious Diseases [NIAID] NIH Chemical Genomics Center [NCGC] MLPCN Grant: None Assay Provider: Xinzhuan Su, NIAID NCGC Assay Overview: Plasmodium falciparum is a virulent malarial parasite that kills 1-2 million people worldwide each year. Transmitted by mosquitoes, the sporozoite form of the parasite enters the blood stream to infect hepatocytes, where they become merozoites that infect red blood cells (erythrocytes). Within erythrocytes, merozoites begin a […] cycle of growth and division, after which the parasite is released to infect new red blood cells. Gametocytes, which form within erythrocytes as well, circulate in the bloodstream and are ingested by the mosquito, thereby completing the life cycle. To profile malarial isolates for differential chemical responses and to identify inhibitors of malarial growth, an assay that measures P. falciparum growth and replication within erythrocytes was employed. This assay uses a DNA binding fluorescent dye (SYBR Green) to detect parasite DNA following cell lysis. Because mature erythrocytes lack DNA, only Plasmodium-derived DNA is detected.
NCGC Assay Protocol Summary: The SYBR Green viability assay was adapted from a method described previously (Plouffe et al., 2008). For screening 3 ul culture medium was dispensed into 1536 well black clear bottom plates (Aurora Biotechnologies) using a Multidrop Combi (Thermo Fisher Scientific Inc.), 23 nL compounds in DMSO were added by a pin tool (Kalypsys), and 5 ul of erythrocytes infected with P. falciparum (0.3% parasitemia, 2.5% hematocrit final concentration) were added. The plates were incubated at 37 C in a humidified incubator in 5% CO2 for 72 h, and 2 ul lysis buffer (20 mM Tris HCl, 10 mM EDTA, 0.16% saponin, 1.6% triton X, 10X SYBR Green I supplied as 10,000X […] by Invitrogen) was added to each well. The plates were mixed for 25 sec with gentle shaking and incubated overnight at room temperature in the dark. The following morning, fluorescence intensity at 485(14) nm excitation and 535(25) nm emission wavelengths was measured on an EnVision (Perkin Elmer) plate reader. Plate reads were normalized relative to the control inhibitor (0.29 uM artemisinin) and vehicle (DMSO) wells present on each plate and then corrected by an algorithm using vehicle-only control plates at the beginning and end of the compound plate stack.

| SMILES | outcome |
| --- | --- |
| O=c1[nH]cnc2c1ncn2[C@H]1CC[C@@H](CO)O1 | inactive |
| CC(=O)CCCCn1c(=O)c2c(ncn2C)n(C)c1=O | inactive |
| O=C(O)Cc1cccc2ccccc12 | inactive |
| CCCCCN(C)CCC(O)(P(=O)(O)O)P(=O)(O)O | inactive |
| O=C1NCC2(CCN(CCc3ccccc3)CC2)O1 | inactive |
| C[C@@H](O)[C@H]1C(=O)N2C(C(=O)O)=C(S[C@@H]3CN[C@H](C(=O)N(C)C)C3)[C@H](C)[C@H]12 | inactive |
| CC(=O)N[C@@H](CS)C(=O)O | inactive |
| NCCS | inactive |
| COc1ccccc1N1CCN(CCCNc2cc(=O)n(C)c(=O)n2C)CC1 | inactive |
| CCN(CC)C(=O)c1ccc(O)c(OC)c1 | inactive |
| CCN1CCC[C@H]1CNC(=O)c1cc(S(N)(=O)=O)ccc1OC | inactive |
| CC1(C)O[C@H]2C[C@@H]3[C@H]4CCC5=CC(=O)C=C[C@]5(C)[C@@]4(F)[C@@H](O)C[C@]3(C)[C@]2(C(=O)CO)O1 | inactive |
| NC(N)=Nc1nc(CSCC/C(N)=N/S(N)(=O)=O)cs1 | inactive |
| O=C(NCCN1CCOCC1)c1ccc(Cl)cc1 | inactive |
| CCN(CC)CCNC(=O)c1ccc(N)cc1 | inactive |
| CCCNC(=O)NS(=O)(=O)c1ccc(Cl)cc1 | inactive |
| Cc1cnc(C(=O)O)c[n+]1[O-] | inactive |
| O=C1Nc2ccc(Cl)cc2C(C#CC2CC2)(C(F)(F)F)O1 (centres undefined) | inactive |
| CC(=O)c1ccc(S(=O)(=O)NC(=O)NC2CCCCC2)cc1 | inactive |
| Clc1ccc(Cn2c(CN3CCCC3)nc3ccccc32)cc1 | inactive |
| O=C1NC(=O)C(c2ccccc2)(c2ccccc2)N1 | inactive |
| O=C(O)c1c(Cl)c(Cl)c(Cl)c(Cl)c1-c1c2cc(I)c(=O)c(I)c-2oc2c(I)c(O)c(I)cc12 | inactive |
| C[N+](C)(C)CCCCCC[N+](C)(C)C | inactive |
| COc1ccc(Cc2nccc3cc(OC)c(OC)cc23)cc1OC | inactive |
| O=C(O)c1cc(-c2ccccc2)nc2ccccc12 | inactive |
| CCCCC1C(=O)N(c2ccccc2)N(c2ccccc2)C1=O | inactive |
| CC/C(=C(\c1ccccc1)c1ccc(OCCN(C)C)cc1)c1ccccc1 | inactive |
| CCN(CC)CCOC(=O)c1ccc(N)cc1 | inactive |
| CCOC(=O)O[C@]1(C(=O)OCCl)CC[C@@H]2[C@H]3CCC4=CC(=O)C=C[C@]4(C)[C@@H]3[C@@H](O)C[C@@]21C | inactive |
